These compounds were tested on glycogen synthase kinase-3 (GSK3A per assay name; protocol says GSK3B) (assay: compounds binding glycogen synthase kinase-3 – biochemical, small-molecule microarray, 635 nm fluorescence, GSK3A, primary screen (AID 1103; also: the record names both GSK3A and GSK3B)). Conditions: fluorescence 635 nm, higher = more signal.
Compound `CCOc1ccc(N2C(=O)CSC2c2cccc([N+](=O)[O-])c2)cc1` (configuration not stated) has a composite z-score of 0.0863.
For `COc1cc(CO)cc(I)c1O[C@H]1C=C(C(=O)NCCO)C[C@@H](NC[C@@H]2CCCO2)[C@@H]1O`, the composite z-score was 0.0227.
Compound `CCCNC(=O)[C@@H]1c2ccccc2C(=O)N(Cc2ccccc2OC)[C@H]1c1ccc(CO)cc1` has a composite z-score of 0.68.
With `COCCOC(=O)N1C(=O)[C@@]2(c3cc(C#CCCO)ccc31)[C@H](c1ccc(O)cc1)N1[C@H](c3ccccc3)[C@H](c3ccccc3)OC(=O)[C@H]1[C@@H]2C(=O)N1CCN(c2ncccn2)CC1` the composite z-score was 1.31.

What follows are compounds tested against Epidermal growth factor receptor (Homo sapiens) (UniProt P00533) (assay: compounds binding epidermal growth factor receptor – biochemical, small-molecule microarray, 635 nm fluorescence, primary screen (AID 1104;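 also: score merges 667 nm emission intensity with spot signal to noise over triplicate slides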)). Conditions: EGFR binding, higher = more signal.
Chain of Epidermal growth factor receptor (Homo sapiens) (P00533 whole entry, looked up): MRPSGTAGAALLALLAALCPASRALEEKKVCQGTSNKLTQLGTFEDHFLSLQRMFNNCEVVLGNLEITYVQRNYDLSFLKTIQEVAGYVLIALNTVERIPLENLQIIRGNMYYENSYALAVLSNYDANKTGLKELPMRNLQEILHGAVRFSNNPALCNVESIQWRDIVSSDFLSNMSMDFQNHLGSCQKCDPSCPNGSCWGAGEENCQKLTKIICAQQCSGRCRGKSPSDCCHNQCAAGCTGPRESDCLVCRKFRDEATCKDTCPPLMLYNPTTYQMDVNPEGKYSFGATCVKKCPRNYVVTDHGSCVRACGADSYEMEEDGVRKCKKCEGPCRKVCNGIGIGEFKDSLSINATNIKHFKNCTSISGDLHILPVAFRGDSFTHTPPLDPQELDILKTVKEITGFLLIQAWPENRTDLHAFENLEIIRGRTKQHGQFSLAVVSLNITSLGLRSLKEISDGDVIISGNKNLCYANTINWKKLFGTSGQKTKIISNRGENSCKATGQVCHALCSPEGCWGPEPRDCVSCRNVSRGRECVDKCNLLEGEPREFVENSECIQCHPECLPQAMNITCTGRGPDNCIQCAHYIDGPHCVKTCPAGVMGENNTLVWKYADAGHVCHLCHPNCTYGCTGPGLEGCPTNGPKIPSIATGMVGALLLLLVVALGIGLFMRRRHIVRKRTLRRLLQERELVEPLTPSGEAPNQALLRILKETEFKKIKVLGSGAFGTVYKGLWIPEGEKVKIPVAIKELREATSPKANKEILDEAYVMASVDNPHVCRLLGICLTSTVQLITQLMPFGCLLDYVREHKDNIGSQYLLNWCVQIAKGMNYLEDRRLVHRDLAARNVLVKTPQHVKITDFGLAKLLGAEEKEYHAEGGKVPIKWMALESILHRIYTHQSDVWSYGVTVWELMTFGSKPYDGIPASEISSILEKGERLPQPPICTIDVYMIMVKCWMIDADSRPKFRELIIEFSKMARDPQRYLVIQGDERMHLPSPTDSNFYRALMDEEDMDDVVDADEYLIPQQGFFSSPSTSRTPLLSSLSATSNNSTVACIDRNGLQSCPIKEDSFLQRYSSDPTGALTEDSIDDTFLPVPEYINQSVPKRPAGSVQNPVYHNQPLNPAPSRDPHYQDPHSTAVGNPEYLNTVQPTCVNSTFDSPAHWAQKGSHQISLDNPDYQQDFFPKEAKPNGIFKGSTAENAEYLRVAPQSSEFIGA
With `COc1cc(CO)cc(I)c1O[C@H]1C=C(C(=O)NCCO)C[C@@H](N(C(=O)c2cc3ccccc3oc2=O)C2CCCCCC2)[C@@H]1O` the composite z-score was 0.338.
In the case of `O=C1C2C=CC(C(O)C=Cc3ccc([N+](=O)[O-])cc3)N(n3cnnc3)C2C(=O)N1Cc1ccccc1` (configuration not stated), the composite z-score was -0.0912.
In the case of `COCCOC(=O)N1C(=O)[C@@]2(c3ccccc31)[C@H](C(=O)N1CCc3cc(OC)c(OC)cc3C1)[C@H]1C(=O)O[C@H](c3ccccc3)[C@H](c3ccccc3)N1[C@@H]2c1ccc(O)cc1`, the composite z-score was 0.431.
Compound `C#CCN(C/C=C/c1ccccc1)[C@H](CO)c1ccccc1` has a composite z-score of -0.0239.
`O=C1OCCC=C[C@H]2OC34C=CCN(c5ccc(Cl)cc5)C(=O)[C@H]3N(CCCO)C(=O)[C@@H]4C12` (some centres not stated) showed a composite z-score of -0.522.
Work on `CCCCC(O)C1C=CC2C(=O)N(C)C(=O)C2N1N1CCCCC1` (configuration not stated) yielded a composite z-score of 0.229.
In the case of `COc1cc2c(cc1OC)CN(C(=O)[C@H]1[C@@H]3C(=O)O[C@@H](c4ccccc4)[C@@H](c4ccccc4)N3[C@@H](c3ccccc3OCCO)[C@]13C(=O)Nc1ccc(C#CCCO)cc13)CC2`, the composite z-score was 0.47.
`COCCCNC(=O)[C@@]1(Cc2ccccc2)N=C(c2ccc(OCCCO)cc2)O[C@H]1c1ccccc1CN=[N+]=[N-]` was tested, and the composite z-score was -0.105.
For `CC(C)Cc1ccc(CN2CC[C@@H](N)C2)cc1`, the composite z-score was -1.06.
`C[N+](C)(C)CCCC[C@@H]1NC(=O)[C@H]2C[C@@H](C(=O)NCCCCCCNC(=O)CS)[C@@H](c3ccc(O)cc3)N2C1=O` showed a composite z-score of -0.805.
`COc1ccc(C#Cc2ccc3c(c2)[C@]2(C(=O)N3)[C@H](c3ccc(O)cc3)N3[C@H](c4ccccc4)[C@H](c4ccccc4)OC(=O)[C@H]3[C@@H]2C(=O)N2CCc3cc(OC)c(OC)cc3C2)cc1` showed a composite z-score of 0.469.
Compound `[N-]=[N+]=Nc1ccccc1C[C@]1(C(=O)NCC(O)CO)N=C(c2ccc(OCCCO)cc2)O[C@H]1c1ccccc1` (some centres not stated) has a composite z-score of -0.704.
Compound `CC(C)(C)OC(=O)CC[C@]1(C(=O)NCCN2CCOCC2)COC(c2ccc(OCCCO)cc2)=N1` has a composite z-score of -0.422.
With `[N-]=[N+]=NCc1ccccc1C[C@@]1(C(=O)NCC(O)CO)N=C(c2ccc(OCCCO)cc2)O[C@@H]1c1ccccc1` (some centres not stated) the composite z-score was -0.455.
Compound `CC(C)[Si](C#CCCCC#N)(Oc1ccccc1Br)C(C)C` has a composite z-score of 0.216.
In the case of `C=CCN1Cc2ccccc2[C@@H]2OC(c3ccc(OCCCO)cc3)=N[C@]2(CCS(=O)(=O)c2ccccc2)C1=O`, the composite z-score was 1.01.
With `CCOC(=O)C1=C[C@@H](C(C)C)N(S(=O)(=O)c2ccc(C)cc2)[C@H]1c1ccccc1F` the composite z-score was 0.6.
In the case of `[N-]=[N+]=NCc1ccccc1[C@@H]1OC(c2ccc(OCCCO)cc2)=N[C@]1(CCS(=O)(=O)c1ccccc1)C(N)=O`, the composite z-score was 0.588.
`OCCCC1=CC(C2CC2)N(Cc2cccc(OC(F)(F)F)c2)CC1` (configuration not stated) showed a composite z-score of -0.651.
In the case of `Cc1ccc([C@H]2C(C(=O)O)=CCN2S(=O)(=O)c2ccc(C)cc2)cc1`, the composite z-score was -0.327.
In the case of `COc1ccc([Si](C)(C)[C@H]2[C@H](CCO)O[C@@]3(C(=O)N(Cc4ccccc4)c4ccc(N5CCCCC5=O)cc43)[C@@H]2C)cc1`, the composite z-score was 0.199.
`CC#CC(=O)Oc1ccc(Br)cc1C=CC(=O)OCC` was tested, and the composite z-score was -0.257.
`COc1cc(OC)c(C(O)C2C=CC3C(=O)NC(=O)C3N2Nc2ccccn2)cc1Br` (configuration not stated) showed a composite z-score of 0.807.
`O=C1[C@H]2C=C(I)[C@H](C[C@@H]2OCCCCO)[C@@]12CO2` was tested, and the composite z-score was -0.15.
`C=C(CCCC)/C(=C/C[C@H](OC(C)=O)c1ccc(OCCO)cc1)c1cnc2ccccc2c1` was tested, and the composite z-score was 0.384.
For `COc1ccc(CCNC(=O)[C@@]2(C)c3ccccc3C(=O)N(c3ccc(C)cn3)[C@H]2c2ccc(CO)cc2)cc1`, the composite z-score was -1.03.
With `C=CCC(OC(C)=O)[C@@H]1[C@@H](N(Cc2ccc(-c3cccc(C(F)(F)F)c3)o2)C(=O)Cc2ccc(OC)cc2)c2cc(OCCCO)ccc2N1C(=O)c1ccc2ccccc2c1` (some centres not stated) the composite z-score was -0.488.
Work on `CN(C)CCCC[C@@H]1NC(=O)[C@H]2C[C@@H](C(=O)NCCCCCN)[C@@H](c3cccc(OCCO)c3)N2C1=O` yielded a composite z-score of 0.0076.

— PubChem BioAssay
